Compounds without any hit were thinned out: in the full panel of roughly 83,000, 20% have a hit.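 Assay: single dose, 48 h. Readout: percent growth (0 = no net growth; negative = cell death). Active: <10.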 Activity calls are given as the source filed them.
What follows are compounds tested on HL-60(TB) leukemia (assay: NCI-60 one-dose screen, 48 h (100 = growth as untreated, 0 = no growth, -100 = all killed)). Conditions: 10 µM unless noted.
With O=C(COc1ccc(NC(=O)Nc2ccc(Cl)c(Cl)c2)cc1)N=Nc1c(O)[nH]c2ccc(Br)cc12 the growth was -27.2% (active). With Cn1cc(-c2cc(N)n3nc(-c4c[nH]c5ccc(Br)cc45)cc3n2)c2cccnc21 the growth was -49.9% (active). COc1ccc2[nH]cc(-c3cc(N)n4nc(-c5cn(C)c6ccccc56)cc4n3)c2c1 was tested, and the growth was -40.7% (active). For Cc1ccc2c(c1)C(=O)/C(=C/c1ccc([N+](=O)[O-])cc1)S2, the growth was 107% (inactive).
